Our source for the activity change, negative = inhibition and Potency values is PubChem BioAssay AID894 (National Center for Advancing Translational Sciences (NCATS), 2007).

In all, about 150,000 compounds went through this assay and about 6,500 (4.3%) were called active. Not shown: some 12% with an inconclusive outcome. The sample holds actives, similar compounds and a random draw of the others, so the mix is not that of the screen. A number with no mark means an inactive call. Calls come from the whole dose curve; as a rule, active = well fitted inhibition curve with a large enough effect (not every such curve was filed as active); inconclusive = small, poorly fitted or top-dose-only effect, or another doubt; inactive = no such curve, though single readings can be large or run the other way.
% is set by controls: 0 for no effect and ±100 for the full control effect; potency is the fitted concentration of half-maximal effect.

15-hydroxyprostaglandin dehydrogenase [NAD(+)] (Homo sapiens), sequence (P15428 whole entry, looked up): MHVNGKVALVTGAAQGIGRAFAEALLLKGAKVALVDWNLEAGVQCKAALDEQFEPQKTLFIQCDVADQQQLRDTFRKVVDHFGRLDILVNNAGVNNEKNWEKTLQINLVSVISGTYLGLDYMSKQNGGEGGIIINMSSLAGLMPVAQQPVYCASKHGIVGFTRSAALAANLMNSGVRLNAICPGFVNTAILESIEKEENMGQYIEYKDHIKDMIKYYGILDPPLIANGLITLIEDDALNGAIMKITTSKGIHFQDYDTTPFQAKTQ

The assay addresses 15-hydroxyprostaglandin dehydrogenase [NAD(+)] (Homo sapiens) (UniProt P15428). Nature of the assay: qHTS Assay for Inhibitors of HPGD (15-Hydroxyprostaglandin Dehydrogenase). To be noted: purified HPGD, NADH fluorescence kinetic, PGE2 substrate; activity change, negative = inhibition: stronger effect = lower value. An excerpt:
Human 15-Hydroxyprostaglandin dehydrogenase (HPGD) catalyzes the inactivation of prostaglandin E2, and plays a major role in cancer biology by antagonizing the oncogenic potential of cyclooxygenase type 2 (COX2). Assays are available, based on absorbance/fluorescence increase of NADH with the substrate 15-OH prostaglandin E2. References 1. Myung SJ, Rerko RM, Yan M, Platzer P, Guda K, Dotson A, Lawrence E, Dannenberg AJ, Lovgren AK, Luo G, Pretlow TP, Newman RA, Willis J, Dawson D, Markowitz SD. 15-Hydroxyprostaglandin dehydrogenase is an in vivo suppressor of colon tumorigenesis. […] 2. Yan M, Rerko RM, Platzer P, Dawson D, Willis J, Tong M, Lawrence E, Lutterbaugh J, Lu S, Willson JK, Luo G, Hensold J, Tai HH, Wilson K, Markowitz SD. 15-Hydroxyprostaglandin dehydrogenase, a COX-2 oncogene antagonist, is a TGF-beta-induced suppressor of human gastrointestinal cancers. Proc Natl Acad Sci U S A. 2004 Dec 14;101(50):17468-73. 3. Yang L, Amann JM, Kikuchi T, Porta R, Guix M, Gonzalez A, Park KH, Billheimer D, Arteaga CL, Tai HH, Dubois R, Carbone DP, Johnson DH. Inhibition of Epidermal Growth Factor Receptor Signaling Elevates 15-Hydroxyprostaglandin Dehydrogenase in Non-Small-Cell Lung Cancer. Cancer Res. 2007 Jun 15;67(12):5587-5593. Inhibition of HPGD activity was screened by utilizing prostaglandin as an electron donor and NAD+ as an electron acceptor/cofactor. An increase in the fluorescence intensity due to conversion of NAD+ to NADH was used to measure the enzyme activity. NIH Chemical Genomics Center [NCGC] Structural Genomics Consortium [SGC]
Buffer: 50 mM Tris-HCl, 0.01% Tween 20, pH 8. Enzyme Buffer: 50 mM Tris-HCl, 0.5 mM NAD+ and 0.01% Tween 20, pH 8. Reagents/Controls: Buffer in columns 3 and 4 as negative control (no enzyme). Substrate/cofactor solution: 1 mM NAD+ and 30 uM prostaglandin (Sigma, prostaglandin E2, # P5640) final concentrations dispensed throughout the plate. Enzyme: 20 nM HPGD final concentration in columns 1, 2, 5-48. Column 1 and 2 is neutral (100% activity). A titration of control inhibitor GW5074 (G6416 Sigma-Aldrich, St. Louis, MO) top concentration 10 mM in DMSO, then 1:2 dilution for a total of 16 concentrations in duplicate) was pin-transferred into column 2. Assay Steps: Three uL of enzyme were dispensed to 1536-well Greiner black solid bottom plates. Compounds and control inhibitor (23 nL) were transferred via Kalypsys PinTool. The plates were incubated for 15 min at room temperature, and then 1 uL of substrate/cofactor solution was added to start the reaction. The plates were immediately transferred to and read 5 times every 30 seconds on ViewLux High-throughput CCD imager (Perkin-Elmer) using 360 nm excitation and 450 nm emission fluorescence protocol. The fluorescence intensity difference between the last and the first time points was used to compute reaction progress.
A general note: In qHTS, concentration-response curves come from the screen itself.
For the molecule `O=C1OC(OC(=O)c2ccccc2Br)C(N2CCOCC2)=C1Cl` (centres undefined), the activity change, negative = inhibition is -15.3%. The same measure, in the same setting: the figure for `Cc1ccc(-c2csc(-c3c[nH]c4ccccc34)n2)cc1` is -7.14%; for `c1ccc(-n2ncc3c(N4CCCC4)ncnc32)cc1` it is -12.9%; for `Cc1ccc(Cl)cc1-c1ccc(/C=N/n2cnnc2)o1` it is -18.9%. On to `Cc1ccc(F)cc1NC(=O)c1ccc2c(c1)OCO2`, for which the Potency was 20 µM (active). As to `CCCCC1S/C(=N/N=C/c2cccs2)NC1=O` (centres undefined), the activity change, negative = inhibition was -7.59%. For `COc1ccc(CN(C(=O)CSc2nnc(-c3ccc(OC)c(OC)c3)o2)c2ccc(F)cc2)cc1`, the Potency was 14.1 µM (active). As to `CCOC(=O)Nc1ccccc1N1C(=O)c2ccccc2C1=O`, the activity change, negative = inhibition was -2.62%. Consider `Cc1ccc(-c2n[nH]c(=S)n2/N=C/c2cc3c(cc2[N+](=O)[O-])OCO3)cc1`, for which the Potency is 1.58 µM (active). `Cn1c(-c2ccc(F)cc2)cnc1SCC(=O)NCc1ccco1`: the Potency was 31.6 µM (active).

Consider `Cc1ccc(C(C)C)cc1OCCN1CCCC1`, for which the activity change, negative = inhibition was 7.86%. In the case of `COc1cccc(CNCCc2c[nH]c3ccccc23)c1OCc1ccccc1F`, the activity change, negative = inhibition was -4.46%.

On to `CCCCOc1ccc(C(=O)NCc2ccco2)cc1`, for which the Potency was 15.8 µM (active).

`Cc1cc([N+](=O)[O-])c(-c2ccc(/C=N/n3cnnc3)o2)cc1Cl`: the activity change, negative = inhibition is -28.3%. On the same count and under the same terms, in the case of `Nc1ccc(Nc2ccccc2)cc1` it was -5.62%; in that of `CCOC(=O)CSC1=C(C#N)C(c2sccc2C)CC(=O)N1` (centres undefined), -3.48%; in that of `O=[N+]([O-])c1cc(C(F)(F)F)ccc1NN=C1CCCC1`, -7.57%. On to `Cc1cccc(N2C(=O)SC(N(CC(=O)O)c3cccc(C)c3)C2=O)c1` (centres undefined), for which the activity change, negative = inhibition was -14.2%. Still for that read-out and setting: in the case of `CC1(C)CCCC2=C1CC1C(=O)N(c3ccccc3)C(=O)C1C2` (centres undefined) it was 0.735%; in that of `O=C(/C(=C/c1cccc(Cl)c1)c1nc2ccccc2[nH]1)c1ccccc1`, -17.6%. On the same count and under the same terms, the figure for `CCC(C)NC(=O)CCCc1ccccc1` (centres undefined) is -18.7%; for `Cc1nnc(SCC(=O)Nn2cnnc2)s1` it is -0.465%.

For `C=CCNC(=O)/C(=C\c1cccc([N+](=O)[O-])c1)NC(=O)c1ccccc1`, the activity change, negative = inhibition is -14.6%.

Take `Cc1ccc2[nH]c(C(=O)O)c(NC(=O)c3ccccc3[N+](=O)[O-])c2c1`: the activity change, negative = inhibition is -8.36%.

With `Cc1nn(-c2ccccc2)c2c1C(c1cccc([N+](=O)[O-])c1)N(c1ccccc1)C(=O)N2` (centres undefined), the activity change, negative = inhibition is -6.84%. On the same count and under the same terms, in the case of `O=C(CC(=O)N/N=C\c1cccc(Cl)c1Cl)NCc1ccccc1` it was -9.68%.

`Cc1ccc(C(=O)N2CCN(C(=O)N3CCOCC3)CC2)cc1`: the activity change, negative = inhibition was 3.86%.

With `CCc1nnc(NC(=O)CCN(c2ccc(C)cc2)S(=O)(=O)c2ccccc2)s1`, the activity change, negative = inhibition was -10.2%. With `Cc1ccccc1NC(=S)N(CCCN1CCOCC1)Cc1cccs1`, the activity change, negative = inhibition is 8.96%. As for `Cc1ccc(C2=NN(C(=O)CSc3nc(N)cc(N)n3)C(c3ccco3)C2)cc1` (centres undefined), the activity change, negative = inhibition was -20.9%. `CCCCOc1ccc(C(=O)N/C(=C/C=C/c2ccccc2)C(=O)N2CCOCC2)cc1`: the activity change, negative = inhibition is -16%.

For `Cc1cc2oc(C(=O)Nc3c(C)n(C)n(-c4ccccc4)c3=O)c(C)c2cc1Cl`, the activity change, negative = inhibition was -3.54%. With `COc1cc(/C=C/C(=O)O)cc(S(=O)(=O)Nc2ccccc2SC)c1OC`, the activity change, negative = inhibition was -7.12%. As to `O=C(NC1CCCCC1)c1ccc(CNc2c(N3CCOCC3)c(=O)c2=O)cc1`, the Potency is 14.1 µM (active). For the molecule `O=C(Nc1ccccc1N1CCN(C(=O)c2ccccc2)CC1)c1ccc2c(c1)OCO2`, the activity change, negative = inhibition is -1.04%.

For the molecule `O=C(CSc1nc(-c2ccccc2)cs1)Nc1cccc([N+](=O)[O-])c1`, the activity change, negative = inhibition was -24.6%. With `Cc1c(C(=O)NCc2ccccc2)cnn1-c1ccccc1`, the Potency was 17.8 µM (active).

For the molecule `Cc1c(O)c(Br)c(C)c(O)c1Br` (tested in a mixture with another compound), the Potency is 0.891 µM (active). Turning to `C#CCNc1nc(C(C)C)nc2c1nnn2Cc1ccccc1F`, the activity change, negative = inhibition was -2.63%. Still for that read-out and setting: the figure for `COc1ccccc1-c1nnc(NC(=O)c2ccc3ncsc3c2)o1` is -16.3%. For the molecule `O=C(NCCOc1ccccc1Cl)C(=O)Nc1ccccc1`, the activity change, negative = inhibition was -2.3%. As to `CC(C)(C)C1CCC(=NNC(=O)c2ccc(Br)o2)CC1` (centres undefined), the activity change, negative = inhibition is -11.4%.

Regarding `CCCC/C(C)=N/NC(=O)NC1CCCCC1`, the activity change, negative = inhibition is -6.12%. As to `COc1ccc(Cc2nnc(N/N=C/c3ccccc3O)[nH]c2=O)cc1OC`, the activity change, negative = inhibition is -16.1%. On the same count and under the same terms, in the case of `O=C(c1cc(-c2ccc(O)cc2)on1)N1CCCc2ccccc21` it was -28%. For the molecule `CCOC(=O)C1=C(C)OC(N)=C(C#N)C1c1cncc(-c2ccc(F)cc2)c1` (centres undefined), the activity change, negative = inhibition was -9.79%. Same read-out and setting: the figure for `COc1ccc2[nH]cc(CCNc3ncnc4ccc(-c5ccccc5CN(C)C)cc34)c2c1` is -13.3%; for `COc1ccc(CC(=O)N/N=C(\C)c2ccccn2)cc1` it is -4.24%. Consider `Cc1ccc2c(c1)N(C(=O)CCC(=O)N1CCc3ccccc3C1)CCO2`, for which the Potency was 14.1 µM (active). Regarding `Cc1ccc(C(=O)OCC(=O)NCc2ccc3c(c2)OCO3)s1`, the activity change, negative = inhibition was -10.3%.

As for `O=C(c1cc(-c2cccs2)on1)N1CCCCC1`, the Potency was 1.78 µM (active). Consider `CN(C)C(CNC(=O)c1ccc(S(=O)(=O)NCc2ccco2)cc1)c1ccccc1` (centres undefined), for which the activity change, negative = inhibition was -10.1%.

Regarding `CN(C)S(=O)(=O)c1cccc(NC(=S)N/N=C/C(=O)c2ccccc2)c1`, the activity change, negative = inhibition was -16%. As to `CN(C)CCSc1nc(N)c2c3c(sc2n1)COC(C)(C)C3`, the activity change, negative = inhibition was -15.6%.

On to `Cc1cccc(N2Cc3ccccc3C2=NC(=O)c2ccc(Cl)nc2)c1`, for which the activity change, negative = inhibition is -15.5%. For the molecule `CC(C)=C1SC(N2CCN(c3cccc(C)c3)CC2)=NC1=O`, the activity change, negative = inhibition is -16.6%. Take `COc1ccc(Br)cc1C(=O)NC(=S)Nc1cc(-c2nc3ccccc3[nH]2)ccc1C`: the Potency is 28.2 µM (active).

As to `O=C(c1cccc2ccccc12)N1CCN(c2ccccc2F)CC1`, the activity change, negative = inhibition is -14.2%. On the same count and under the same terms, the figure for `COCCNc1ncnc2ccc(-c3ccccc3CN(C)C)cc12` is -8.98%.
